Compounds with a hit are over-represented: about 10% of the library has one in this group of screens.
FLuc inh-1: Photinus pyralis luciferase inhibition; P08659; actives 2.5% (n = 76,000); purified P. pyralis luciferase, luminescence, biochemical; Potency, µM (top dose mostly 115 µM), hits mostly inhibitors; AID 1347043; further: on the % scale 0 is the no-effect control and ±100 the full control effect; nearly all actives have a fitted effect of over 65% in size
Target sequence (P08659 whole entry, looked up): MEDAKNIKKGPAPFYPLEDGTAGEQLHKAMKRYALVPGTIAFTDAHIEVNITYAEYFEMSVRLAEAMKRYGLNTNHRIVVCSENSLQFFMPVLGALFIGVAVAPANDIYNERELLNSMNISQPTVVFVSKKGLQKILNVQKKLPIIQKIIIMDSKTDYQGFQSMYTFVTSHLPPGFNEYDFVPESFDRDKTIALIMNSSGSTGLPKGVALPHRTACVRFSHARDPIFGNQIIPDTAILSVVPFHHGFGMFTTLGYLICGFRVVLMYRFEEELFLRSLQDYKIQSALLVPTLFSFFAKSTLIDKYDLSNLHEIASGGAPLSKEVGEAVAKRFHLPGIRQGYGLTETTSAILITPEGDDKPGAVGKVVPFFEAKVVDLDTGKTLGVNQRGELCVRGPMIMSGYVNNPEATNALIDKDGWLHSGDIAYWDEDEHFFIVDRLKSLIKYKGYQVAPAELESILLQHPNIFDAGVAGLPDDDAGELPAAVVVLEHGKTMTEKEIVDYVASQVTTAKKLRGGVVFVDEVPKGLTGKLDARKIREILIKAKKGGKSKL
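Purified P. pyralis luciferase (10nM final) in 50mM Tris acetate pH 7.5, 10mM Mg acetate, 0.01% Tween-20, 0.05% BSA with 10uM D-luciferin and 10uM ATP. Compounds titrated qHTS. Luminescence imaged on CCD.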
GPT2 inhibitor: blocks human glutamate pyruvate transaminase 2 | Potency, µM (doses to about 57.7 µM), without a hit: at the top dose activity change, negative = inhibition, hits mostly inhibitors | AID 1671188 | Recombinant GPT2, coupled pyruvate oxidase/HRP Amplex Red fluorescence | actives 0.25% (n = 100,000) | Q8TD30; further: on the % scale 0 is the no-effect control and ±100 the full control effect; nearly all actives have a fitted effect of over 60% in size
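Recombinant GPT2 (10ng/uL) with 250uM a-KG and 2mM L-alanine, 30 min at room temperature, in HEPES pH 7.5 buffer. Pyruvate detected by pyruvate oxidase/HRP/Amplex Red fluorescence after 30 min in the dark; AOA (50uM) as positive control.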
3T3 cytotox: kills NIH 3T3 cells | NIH 3T3 viability, CellTiter-Glo ATP luminescence, 48-72 h | Potency, µM (doses to about 96.7 µM), without a hit: at the highest dose activity change, negative = cytotoxicity, usual class: inhibitors | actives 4.3% (n = 94,000) | AID 1345082; further: on the % scale 0 is the no-effect control and ±100 the full control effect; nearly all actives have a fitted effect of over 55% in size
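Luminescent ATP readout (CellTiter-Glo, 10 min RT) after 48 or 72 hr compound exposure of NIH 3T3 cells seeded at 400 cells/well in 1536-well format; quantitative HTS.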
NPR1 antag: blocks ANP-stimulated signaling of human Npr1 receptor | Potency, µM (doses to about 46.3 µM), for the others: at the top dose activity change, negative = inhibition, usual class: inhibitors | HEK293 hNpr1 GloSensor cGMP, ANP-stimulated luminescence | actives 1.6% (n = 76,000) | P16066 | AID 1347048; calls by dose curve; further: on the % scale 0 is the no-effect control and ±100 the full control effect; nearly all actives have a fitted effect of over 60% in size
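HEK293 cells stably expressing human Npr1 and cGMP GloSensor pGS-40F, loaded 2 h with 2% GloSensor reagent, given compound 30 min at room temperature. Luminescence read before and 20 min after 0.1 nM hNppA.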
HEK293 tox: cytotoxic compounds in HEK 293 cells; HEK 293 viability, ATP luminescence (CellTiter-Glo), 48-72 h; Potency, µM (series often up to 115 µM), inactives show top-dose activity change, negative = cytotoxicity, usual class: inhibitors; actives 6.6% (n = 94,000); AID 1345083; further: on the % scale 0 is the no-effect control and ±100 the full control effect; nearly all actives have a fitted effect of over 60% in size
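250 HEK 293 cells/well; compound by pintool; incubated 48 or 72 hr at 37 degree Celsius; CellTiter-Glo added, 10 min RT, luminescence imaged.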
FLuc SDR -ATP: stabilizes firefly luciferase without ATP. Potency, µM (highest dose often 32.7 µM), for inactives: at the highest dose activation (signal gain), hits mostly activators. actives 7.8% (n = 1,300). shares compounds with FLuc inh-1. Purified FLuc-C-HiBiT, Nano-Glo HiBiT luminescence, no ATP; further: nearly all actives have a fitted effect of over 55% in size
FLuc SDR ATP: firefly luciferase binding stabilization, ATP added | shares compounds with FLuc inh-1 | purified FLuc-C-HiBiT + ATP, HiBiT complementation luminescence | Potency, µM (doses to about 32.7 µM), for inactives: at the top dose activation (gain of signal), hits mostly activators | actives 8.7% (n = 1,300) | AID 1963319;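 further: signal reports ligand binding via conformational change of the enzyme rather than luciferase catalysis; % of control where 0% means no effect; nearly all actives have a fitted effect of over 55% in size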
FLuc inh-2: firefly luciferase enzyme inhibition. shares compounds with FLuc inh-1. purified FLuc-C-HiBiT enzyme, luciferin luminescence. Potency, µM (top dose mostly 32.7 µM), without a hit: at the top dose activity change, negative = inhibition, most hits filed as inhibitors. actives 42% (n = 1,300). AID 1963320; further: on the % scale 0 is the no-effect control and ±100 the full control effect; nearly all actives have a fitted effect of over 70% in size
Numbers without * were called inactive; [ ] = remark or other dose. Unless noted, the call rests on the fitted dose curve; in most records, active means well fitted curve in the direction sought with a large enough effect; inconclusive means small, poorly fitted or top-dose-only effect, or another doubt; inactive means no such curve, though single readings can be large; an effect the other way counts as inactive or inconclusive. Potency means the concentration at half of the fitted maximal effect.

`COc1cccc2cc(C(=O)Nc3ccc(CC(=O)O)cc3)c(=O)oc12` gave FLuc SDR -ATP 2.48µM*, FLuc SDR ATP 1.76µM* and FLuc inh-2 3.13µM*.
Screening CN1CCN(c2ccc(-c3cc4c(ccn4C)c(C(=O)NCC4CCC(=O)N4)n3)cc2)CC1 (centres undefined) returned FLuc inh-1 10µM*, GPT2 inhibitor inactive, 3T3 cytotox 28.2µM*, NPR1 antag 0.9%, HEK293 tox 39.8µM*, FLuc SDR -ATP 18.4%, FLuc SDR ATP 11.8% and FLuc inh-2 inconclusive.
For CCOc1ccc(C(=O)Nc2ccc(-c3nc4ccccc4s3)cc2)cc1[N+](=O)[O-] the results were FLuc SDR -ATP 13.2%, FLuc SDR ATP 8.5% and FLuc inh-2 0.2%.
Screening O=C(O)CC1CCCCN(Cc2ccccc2)C1=O (centres undefined) returned FLuc inh-1 inactive, GPT2 inhibitor 4.8%, 3T3 cytotox -17.3%, NPR1 antag -0.8% and HEK293 tox -18.0%.
`O=C(NCc1cccs1)C1CCN(C(=O)c2ncn3c2COC(c2ccccc2)C3)CC1` (centres undefined) gave FLuc inh-1 6.31µM*, GPT2 inhibitor 2.6%, 3T3 cytotox -2.4%, NPR1 antag -15.4%, HEK293 tox 3.5%, FLuc SDR -ATP 12.8%, FLuc SDR ATP 2.21µM* and FLuc inh-2 2.48µM*.
For O=C(c1cccnc1)N1CCCC(n2cc(-c3nc(-c4ccccc4)no3)nn2)C1 (centres undefined) the results were FLuc inh-1 inactive, GPT2 inhibitor -14.9%, 3T3 cytotox -39.7%, NPR1 antag inconclusive and HEK293 tox inconclusive.
COCCNC(=O)[C@H]1C[C@H](Oc2ccccc2)CN1S(=O)(=O)Cc1ccccc1F was read as FLuc inh-1 inactive, GPT2 inhibitor 4.2%, 3T3 cytotox -12.4%, NPR1 antag 1.6% and HEK293 tox -6.0%.
Fc1ccc(-c2cn3cc(Cc4ccccc4)sc3n2)cc1 was read as FLuc SDR -ATP inconclusive, FLuc SDR ATP inconclusive and FLuc inh-2 0.279µM*.
COc1ccc(CN2CCCC(CNC(=O)NC(C)C)C2)cc1O (centres undefined) was read as FLuc inh-1 inactive, GPT2 inhibitor -10.7%, 3T3 cytotox -26.0%, NPR1 antag -2.5% and HEK293 tox 3.2%.
Screening c1ccc(OCc2noc(-c3ccc(NC4CCSC4)nc3)n2)cc1 (centres undefined) returned FLuc inh-1 inconclusive, GPT2 inhibitor inactive, 3T3 cytotox inconclusive, NPR1 antag -11.9% and HEK293 tox inconclusive.
COc1ccc(NC(=O)N[C@@H]2C=C[C@@H](c3c(C)nn(-c4ccc(C(C)C)cc4)c3C)C2)cc1 was read as FLuc inh-1 7.94µM*, GPT2 inhibitor inactive, 3T3 cytotox inconclusive, NPR1 antag -26.5%, HEK293 tox inconclusive, FLuc SDR -ATP 13.9%, FLuc SDR ATP 13.0% and FLuc inh-2 -11.4%.
`O=C(COC(=O)c1cc(-c2cccs2)nc2ccccc12)c1ccc(Br)cc1` gave FLuc SDR -ATP 14.4%, FLuc SDR ATP 8.2% and FLuc inh-2 -17.9%.
CC1CCCCN1c1csc2ccc(F)cc2c1=O (centres undefined) was read as FLuc SDR -ATP 29.3%, FLuc SDR ATP 19.3% and FLuc inh-2 8.81µM*.
`O=c1c2nc(-c3ccc(Cl)cc3)ccc2ncn1Cc1ccccn1` gave FLuc inh-1 inactive, GPT2 inhibitor -3.8%[88.5 µM], 3T3 cytotox inconclusive, NPR1 antag -0.2%[70.6 µM] and HEK293 tox inconclusive.
For Cc1ccc(NC(=O)Nc2ccc(C)n(CC(=O)N3CCC(C)CC3)c2=O)cc1 the results were FLuc inh-1 4.47µM*, GPT2 inhibitor inactive, 3T3 cytotox -16.6%, NPR1 antag -18.0%, HEK293 tox inconclusive, FLuc SDR -ATP inconclusive, FLuc SDR ATP inconclusive and FLuc inh-2 3.94µM*.
COc1ccc(C(=O)NCC2Cc3cc(C)cc(-c4nc5ccccc5s4)c3O2)c(OC)c1OC (centres undefined) was read as FLuc SDR -ATP 14.5%, FLuc SDR ATP 10.5% and FLuc inh-2 0.7%.
For CC1=C[C@@H](CO)[C@H](C(C)C)C[C@H]1Cc1nnc(-c2cccnc2)o1 the results were FLuc inh-1 inactive, GPT2 inhibitor -11.5%[88.5 µM], 3T3 cytotox -29.0%[138 µM], NPR1 antag -1.2%[70.6 µM] and HEK293 tox inconclusive.
Screening Cc1cccc(-c2cccc(CN3CCC(NC(=O)C4CCCC4)CC3)c2)c1 returned GPT2 inhibitor inactive, 3T3 cytotox -9.2% and HEK293 tox inactive.
Cc1ccc(-c2ncc(NC(=O)c3ccccc3F)cn2)cc1 was read as FLuc inh-1 0.562µM*, GPT2 inhibitor -7.7%, 3T3 cytotox inactive, NPR1 antag inconclusive, HEK293 tox 5.8%, FLuc SDR -ATP 25.6%, FLuc SDR ATP inconclusive and FLuc inh-2 1.97µM*.
Screening COc1cccc(C(=O)Nc2ccc(-c3nc4ccccc4s3)c(O)c2)c1 returned FLuc SDR -ATP 12.9%, FLuc SDR ATP 9.2% and FLuc inh-2 0.7%.
For CCC(=O)N1CCN(c2nc3c(s2)CC(C(=O)O)CC3)CC1 (centres undefined) the results were FLuc inh-1 12.6µM*, GPT2 inhibitor inactive, 3T3 cytotox inconclusive, NPR1 antag 0.7%, HEK293 tox -4.4%, FLuc SDR -ATP 10.8%, FLuc SDR ATP inconclusive and FLuc inh-2 inconclusive.
Fc1ccccc1-c1nc(-c2ccccc2)no1 was read as FLuc SDR -ATP inconclusive, FLuc SDR ATP inconclusive and FLuc inh-2 1.57µM*.
`CN1CC(=O)N(C2CCCC2)Cc2c1ncnc2N1CCN(c2ncccn2)CC1` gave FLuc inh-1 inactive, GPT2 inhibitor -15.4%, 3T3 cytotox -20.8%, NPR1 antag -14.1% and HEK293 tox -24.1%.
For CCc1ccc2oc(-c3ccc(C)c(NC(=O)c4ccc(C#N)cc4F)c3)nc2c1 the results were FLuc SDR -ATP 17.0%, FLuc SDR ATP 13.2% and FLuc inh-2 -14.8%.
`COCCNC(=O)C1CCN(C(=O)c2nnn3c2COC(c2ccc(C)cc2)C3)CC1` (centres undefined) gave FLuc inh-1 5.62µM*, GPT2 inhibitor inactive, 3T3 cytotox inactive, NPR1 antag -1.7%, HEK293 tox 8.6%, FLuc SDR -ATP 12.4%, FLuc SDR ATP inconclusive and FLuc inh-2 inconclusive.
`COc1cccc(CNC(=O)N2CCC(c3cc(-c4cccc(OC)c4)n[nH]3)CC2)c1` gave FLuc inh-1 inactive, GPT2 inhibitor inactive, 3T3 cytotox inconclusive, NPR1 antag inconclusive and HEK293 tox inconclusive.
